Measurements taken from PubChem BioAssay (NCI).
Where “and” joins values, the source holds several entries; their conditions need not be identical. Equal values may be shown once. This is part of a sample that, as a whole, favours compounds with a hit. Of some 83,000 tested, about 20% had one in any assay.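 Growth was measured after 48 h exposure to one concentration of compound in 96-well plates. Values under 10 count as active.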 Calls of active or inactive are those of the source.

Experiments:
Assay in all cases: NCI-60 one-dose screen, 48 h (100 = growth as untreated, 0 = no growth, -100 = all killed)
Conditions in all cases: 10 µM unless noted
HCT-15 colon = system: HCT-15 colon
HT29 colon = system: HT29 colon
SNB-75 CNS = system: SNB-75 CNS
SNB-19 CNS = system: SNB-19 CNS
U251 CNS = system: U251 CNS
PC-3 prostate = system: PC-3 prostate
SK-MEL-5 melanoma = system: SK-MEL-5 melanoma
UACC-62 melanoma = system: UACC-62 melanoma
LOX IMVI melanoma = system: LOX IMVI melanoma
SK-MEL-28 melanoma = system: SK-MEL-28 melanoma

Measured: growth

Nc1nn2c(-c3cc4cc(Br)ccc4oc3=O)ccnc2c1N=Nc1ccc(Br)cc1
inactive: HCT-15 colon 31.8% | HT29 colon 28.8% | PC-3 prostate 47.7% | SK-MEL-5 melanoma 22.7% | UACC-62 melanoma 48.9% | LOX IMVI melanoma 18% | SK-MEL-28 melanoma 20.5%
active: SNB-75 CNS 7.89% | SNB-19 CNS -1.72% | U251 CNS 6.85%

COc1ccc2[nH]c(O)c(N=Nc3nc(-c4ccc(C#N)cc4)cs3)c2c1
inactive: HCT-15 colon 68% | HT29 colon 79.1% | SNB-19 CNS 77.2% | U251 CNS 15.2% | PC-3 prostate 85.7% | SK-MEL-5 melanoma 53.7% | UACC-62 melanoma 72.7% | LOX IMVI melanoma 37.6% | SK-MEL-28 melanoma 68.9%
active: SNB-75 CNS -3.1%

CC(C)(C)c1ccc(OCc2nc3ccccc3n2-c2cccc(N)c2)cc1
inactive: HCT-15 colon 39.3% and 103% | HT29 colon 30.8% and 110% | SNB-75 CNS 56.9% and 120% | SNB-19 CNS 75.3% and 100% | U251 CNS 59.3% and 105% | PC-3 prostate 35.2% and 99.9% | UACC-62 melanoma 55.3% and 98.3% | LOX IMVI melanoma 54.7% and 97.9% | SK-MEL-28 melanoma 79.4% and 121%
5.56% (active) and 98.9% (inactive): SK-MEL-5 melanoma

COc1c2c(cc3c1C(CCc1ccccc1)N(C)CC3)OCO2 (stereo not given)
active: HCT-15 colon 9.64% | HT29 colon -13.3% | SNB-75 CNS -1.4% | SNB-19 CNS 8.54% | U251 CNS -32.5% | SK-MEL-5 melanoma -98.2% | UACC-62 melanoma -24% | LOX IMVI melanoma -92% | SK-MEL-28 melanoma -5.44%
inactive: PC-3 prostate 12.7%

COc1cc(C2CC(c3cc(OC)c(OC)c(OC)c3)=Nc3c(N)nc(N)nc3N2)ccc1Oc1nc(Nc2ccc(F)cc2)nc(N(C)C)n1 (stereo not given)
active: HCT-15 colon 4.98% | HT29 colon 7.02%
inactive: SNB-75 CNS 55.9% | SNB-19 CNS 70.7% | U251 CNS 56.4% | PC-3 prostate 33.8% | SK-MEL-5 melanoma 36% | UACC-62 melanoma 83.6% | LOX IMVI melanoma 10.3% | SK-MEL-28 melanoma 74%

COc1ccc(S(=O)(=O)Nc2ccc(-c3ccc4c(c3)NC(=O)/C4=C\c3ccc[nH]3)cc2)cc1OC
active: HT29 colon 8.82% | SNB-19 CNS 3.61% | U251 CNS -58.5% | UACC-62 melanoma -45.9% | LOX IMVI melanoma -30.1% | SK-MEL-28 melanoma -90.6%
inactive: HCT-15 colon 41.4% | SNB-75 CNS 13.9% | PC-3 prostate 44.5% | SK-MEL-5 melanoma 20.3%

O=C(OCCOCCO)N(c1cccc(Br)c1)c1nc(SCCN2CCOCC2)nc2c1cnn2CC(Cl)c1ccc(Br)cc1 (stereo not given)
inactive: SNB-75 CNS 47.7% | U251 CNS 14.9% | PC-3 prostate 12.1% | SK-MEL-5 melanoma 34.2%
active: HCT-15 colon -38.8% | HT29 colon 0.205% | SNB-19 CNS -69% | UACC-62 melanoma -58.9% | LOX IMVI melanoma -92.8% | SK-MEL-28 melanoma -43.5%

CN1CCN(CCS(=O)(=O)Nc2cc(-c3ccc4ncnc(Nc5ccc(F)c(Cl)c5)c4c3)cnc2Cl)CC1
inactive: HCT-15 colon 24.5% | HT29 colon 12% | SNB-75 CNS 22.1% | SNB-19 CNS 10.1% | U251 CNS 16.5% | PC-3 prostate 20.2%
active: SK-MEL-5 melanoma -75.9% | UACC-62 melanoma -3.28% | LOX IMVI melanoma -57.5% | SK-MEL-28 melanoma 4.33%

O=C1Nc2cc(-c3ccc(NS(=O)(=O)c4ccc([N+](=O)[O-])cc4)cc3)ccc2/C1=C/c1ccc[nH]1
inactive: HCT-15 colon 11% | SNB-75 CNS 34.1% | SNB-19 CNS 31.1% | PC-3 prostate 25.7% | SK-MEL-5 melanoma 24.2%
active: HT29 colon -17.3% | U251 CNS -62.4% | UACC-62 melanoma 0.956% | LOX IMVI melanoma -20.6% | SK-MEL-28 melanoma 9.97%

COc1ccc2[nH]c(O)c(N=NC(=O)c3ccc4nc(-c5ccc(Cl)cc5)[nH]c4c3)c2c1
active: U251 CNS -30.5%
inactive: HCT-15 colon 105% | HT29 colon 86.1% | SNB-75 CNS 93.8% | SNB-19 CNS 29.6% | PC-3 prostate 58.9% | SK-MEL-5 melanoma 96.2% | UACC-62 melanoma 69.8% | LOX IMVI melanoma 24.6% | SK-MEL-28 melanoma 37.2%

CC(=O)C[n+]1cccc2c3ccccc3ccc21
inactive: HCT-15 colon 97.5% | HT29 colon 93.4% | SNB-75 CNS 113% | SNB-19 CNS 69.8% | U251 CNS 59.9% | PC-3 prostate 85.1% | SK-MEL-5 melanoma 56.6% | UACC-62 melanoma 73.3% | LOX IMVI melanoma 99.8% | SK-MEL-28 melanoma 95.6%

Cn1cc(-c2cc(N)n3nc(-c4c[nH]c5ccccc45)cc3n2)c2cc(Br)ccc21
active: HCT-15 colon -76.6% | HT29 colon -52% | SNB-75 CNS -47.7% | SNB-19 CNS -85.9% | U251 CNS -95.2% | PC-3 prostate -42.7% | SK-MEL-5 melanoma -94.5% | UACC-62 melanoma -69.4% | LOX IMVI melanoma -79.3% | SK-MEL-28 melanoma -59.1%

COc1ccc([C@H]2C(C(=O)c3ccc(Cl)cc3)C3(N[C@@H]2c2ccccc2)C(=O)Nc2ccccc23)cc1 (stereo not given in full)
active: HT29 colon 9.82% | UACC-62 melanoma 9.8%
inactive: HCT-15 colon 16.4% | SNB-75 CNS 35% | SNB-19 CNS 42.2% | U251 CNS 36.5% | PC-3 prostate 36.9% | SK-MEL-5 melanoma 26% | LOX IMVI melanoma 12.2% | SK-MEL-28 melanoma 49.7%

CS(=O)(=O)Nc1cc(-c2ccc3ncnc(Nc4ccc(OCc5cccnc5)c(Cl)c4)c3c2)cnc1Cl
inactive: HCT-15 colon 13.1% | SNB-75 CNS 10.7%
active: HT29 colon 5.66% | SNB-19 CNS -0.382% | U251 CNS -34.2% | PC-3 prostate 3.42% | SK-MEL-5 melanoma -94.5% | UACC-62 melanoma -64.3% | LOX IMVI melanoma -64.2% | SK-MEL-28 melanoma -6.84%

CCOc1ccccc1[C@H]1C(C(=O)c2ccc(Cl)cc2)C2(N[C@@H]1c1ccccc1)C(=O)Nc1ccc(Cl)cc12 (stereo not given in full)
active: PC-3 prostate 9.44% | SK-MEL-5 melanoma 6.43%
inactive: HCT-15 colon 20.3% | HT29 colon 10.7% | SNB-75 CNS 30.7% | SNB-19 CNS 37.7% | U251 CNS 36.3% | UACC-62 melanoma 17.5% | LOX IMVI melanoma 13.2% | SK-MEL-28 melanoma 41.2%

COc1cc2cc(C(=O)N3C[C@@H](CCl)c4c3cc(OC(=O)N(CCC(=O)N3CCN(C)CC3)C3CCCCC3)c3ccccc43)[nH]c2c(OC)c1OC
active: HCT-15 colon -34.5% | HT29 colon -34.5% | SNB-75 CNS -75.7% | SNB-19 CNS -5.79% | U251 CNS -63.4% | PC-3 prostate -17.8% | SK-MEL-5 melanoma -99.2% | UACC-62 melanoma -94.5% | LOX IMVI melanoma -96.6% | SK-MEL-28 melanoma -97.5%

CCCCCCCCCCCCCCCCCC(=O)Nc1ccc(OC)cc1
inactive: HCT-15 colon 99.1% | HT29 colon 104% | SNB-75 CNS 144% | SNB-19 CNS 96.2% | U251 CNS 102% | PC-3 prostate 93.3% | SK-MEL-5 melanoma 102% | UACC-62 melanoma 97.5% | LOX IMVI melanoma 95.9% | SK-MEL-28 melanoma 110%

Nc1cc2ccccc2c(=O)n1NC(=O)c1ccccc1
inactive: HCT-15 colon 93.8% | HT29 colon 113% | SNB-75 CNS 80.3% | SNB-19 CNS 93.7% | U251 CNS 106% | PC-3 prostate 91.7% | SK-MEL-5 melanoma 96% | UACC-62 melanoma 76.5% | LOX IMVI melanoma 88% | SK-MEL-28 melanoma 98.8%

CN(C)CCCc1ccc(Nc2cnn(C)c(=O)c2Cl)cc1
inactive: HCT-15 colon 96.6% | HT29 colon 105% | SNB-75 CNS 74.2% | SNB-19 CNS 103% | U251 CNS 105% | PC-3 prostate 91% | SK-MEL-5 melanoma 93.2% | UACC-62 melanoma 98.9% | LOX IMVI melanoma 101% | SK-MEL-28 melanoma 111%

O=C(Nc1ccc(-c2ccc3c(c2)NC(=O)/C3=C\c2ccc[nH]2)cc1)Nc1ccc(Cl)c(C(F)(F)F)c1
inactive: HCT-15 colon 26.5% | HT29 colon 17.4% | SNB-75 CNS 38.5% | SNB-19 CNS 72.9% | U251 CNS 37.9% | PC-3 prostate 39.5% | SK-MEL-5 melanoma 49.3% | UACC-62 melanoma 31.7% | LOX IMVI melanoma 46.9% | SK-MEL-28 melanoma 47.7%

O=C(Cn1c(-c2ccccc2)nc2ccccc21)N=Nc1c(O)[nH]c2ccc(Br)cc12
active: HCT-15 colon 1.07% | HT29 colon -33.1% | SNB-75 CNS -62.4% | SNB-19 CNS -35.5% | U251 CNS -12.6% | PC-3 prostate 9.01% | SK-MEL-5 melanoma -50.2% | UACC-62 melanoma -39.7% | LOX IMVI melanoma -24.7% | SK-MEL-28 melanoma -65.4%

OCCn1cc(-c2nc3ccc4[nH]ncc4c3c3c2CCCC3)cn1
inactive: HCT-15 colon 26.4% | HT29 colon 19.7% | SNB-75 CNS 20% | SNB-19 CNS 59.3% | U251 CNS 51.2% | PC-3 prostate 67.4% | SK-MEL-5 melanoma 22.3% | UACC-62 melanoma 27.9% | LOX IMVI melanoma 25.4% | SK-MEL-28 melanoma 59.3%

Nc1cc(-c2c[nH]c3ccc(Br)cc23)nc2cc(-c3c[nH]c4ccccc34)nn12
active: HCT-15 colon -67% | HT29 colon -54.8% | SNB-75 CNS -11% | SNB-19 CNS -77.6% | U251 CNS -83.3% | PC-3 prostate -21.1% | SK-MEL-5 melanoma -96.4% | UACC-62 melanoma -89.4% | LOX IMVI melanoma -86.8% | SK-MEL-28 melanoma -98.5%
